Common to all, as to assay: PBM; 200 nM protein, PBS
Details in all cases: dsDNA, one strand shown

The target in assay [1] is T1, PAX4 (Homo sapiens, UniProt O43316 9-242, R200K).
T1 sequence: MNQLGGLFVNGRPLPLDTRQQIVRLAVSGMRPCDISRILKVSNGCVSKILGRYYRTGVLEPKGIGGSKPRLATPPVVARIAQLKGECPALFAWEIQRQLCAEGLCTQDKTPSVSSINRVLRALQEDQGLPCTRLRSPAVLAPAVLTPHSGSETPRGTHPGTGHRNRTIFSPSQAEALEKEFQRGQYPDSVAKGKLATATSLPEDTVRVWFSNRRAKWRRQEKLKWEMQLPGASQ

The target in assay [2] is T2, PAX4 (Homo sapiens, UniProt O43316 9-242).
T2 sequence: T1 sequence with K192R

The target in assay [3] is HOXD13 (Homo sapiens, UniProt P35453 263-343, T313R).
Chain of HOXD13 (Homo sapiens, UniProt P35453 263-343, T313R) (P35453 263-343 T313R): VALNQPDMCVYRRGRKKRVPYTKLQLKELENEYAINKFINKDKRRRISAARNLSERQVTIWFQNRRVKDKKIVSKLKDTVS
For assay [4], the target named is T3, PAX4 (Homo sapiens, UniProt O43316 9-242, R200Q).
T3 sequence: T1 sequence with K192Q

Assay [5] deals with PITX2 (Homo sapiens, UniProt Q99697 72-157).
The target of assay [6] is HOXD13 (Homo sapiens, UniProt P35453 263-343).
Chain of HOXD13 (Homo sapiens, UniProt P35453 263-343) (P35453 263-343): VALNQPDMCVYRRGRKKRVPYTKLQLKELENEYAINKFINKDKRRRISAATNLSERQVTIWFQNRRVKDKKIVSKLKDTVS
In assay [7] the target is T4, PAX4 (Homo sapiens, UniProt O43316 9-242, F177V).
T4 sequence: T1 sequence with F169V, K192R

Assay [8] has as its target T5, PAX4 (Homo sapiens, UniProt O43316 9-242, F177Y).
T5 sequence: T1 sequence with F169Y, K192R

Assay [9] deals with HOXD13 (Homo sapiens, UniProt P35453 263-343, T313A).
Chain of HOXD13 (Homo sapiens, UniProt P35453 263-343, T313A) (P35453 263-343 T313A): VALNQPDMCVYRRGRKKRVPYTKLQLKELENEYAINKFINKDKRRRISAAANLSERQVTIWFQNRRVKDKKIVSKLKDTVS
For assay [10], the target named is T6, PAX4 (Homo sapiens, UniProt O43316 9-242, R227W).
T6 sequence: T1 sequence with K192R, R219W

Assay [11] addresses ALX3 (Homo sapiens, UniProt O95076 139-225, N203Q).
Assay [12] has as its target ALX3 (Homo sapiens, UniProt O95076 139-225).
Assay [13] concerns the target ALX3 (Homo sapiens, UniProt O95076 139-225, L168Q).
Assay [14] addresses ALX3 (Homo sapiens, UniProt O95076 139-225, L168V).
The target of assay [15] is ALX3 (Homo sapiens, UniProt O95076 139-225, N203S).
Chain of ALX3 (Homo sapiens, UniProt O95076 139-225, N203S) (O95076 139-225 N203S): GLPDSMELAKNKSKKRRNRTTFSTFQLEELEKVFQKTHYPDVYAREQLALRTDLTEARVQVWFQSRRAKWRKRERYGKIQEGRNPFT
For assay [16], the target named is PROP1 (Homo sapiens, UniProt O75360 56-141).
Chain of PROP1 (Homo sapiens, UniProt O75360 56-141) (O75360 56-141): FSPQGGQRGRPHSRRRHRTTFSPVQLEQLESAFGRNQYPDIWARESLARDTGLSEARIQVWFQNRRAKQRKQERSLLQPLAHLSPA
The target in assay [17] is PROP1 (Homo sapiens, UniProt O75360 56-141, R99H).
Chain of PROP1 (Homo sapiens, UniProt O75360 56-141, R99H) (O75360 56-141 R99H): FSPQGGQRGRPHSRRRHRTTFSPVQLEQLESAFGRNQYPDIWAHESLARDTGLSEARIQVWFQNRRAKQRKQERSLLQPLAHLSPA
The target in assay [18] is PROP1 (Homo sapiens, UniProt O75360 56-141, F88S).
Chain of PROP1 (Homo sapiens, UniProt O75360 56-141, F88S) (O75360 56-141 F88S): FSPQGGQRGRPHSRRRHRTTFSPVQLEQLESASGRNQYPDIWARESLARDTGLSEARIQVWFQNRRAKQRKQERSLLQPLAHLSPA
In assay [19] the target is HOXA2 (Homo sapiens, UniProt O43364 129-215, R185T).
Chain of HOXA2 (Homo sapiens, UniProt O43364 129-215, R185T) (O43364 129-215 R185T): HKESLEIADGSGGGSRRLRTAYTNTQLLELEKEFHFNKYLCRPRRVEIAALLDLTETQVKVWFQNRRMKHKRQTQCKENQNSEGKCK
Assay [20] concerns the target HOXA2 (Homo sapiens, UniProt O43364 129-215, R185K).
In assay [21] the target is HOXA2 (Homo sapiens, UniProt O43364 129-215, Y150S).
Chain of HOXA2 (Homo sapiens, UniProt O43364 129-215, Y150S) (O43364 129-215 Y150S): as the sequence (O43364 129-215 R185T) above, with Y22S, T57R counted along it
The target in assay [22] is HOXA2 (Homo sapiens, UniProt O43364 129-215).
Chain of HOXA2 (Homo sapiens, UniProt O43364 129-215) (O43364 129-215): as the sequence (O43364 129-215 R185T) above, with T57R counted along it
The target of assay [23] is T7, NKX2-6 (Homo sapiens, UniProt A6NCS4 118-204, R150C).
T7 sequence: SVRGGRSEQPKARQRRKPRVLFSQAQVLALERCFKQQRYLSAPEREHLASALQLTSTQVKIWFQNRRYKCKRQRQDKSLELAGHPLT

Changes are numbered by the printed parent chain.

Chain of ALX3 (Homo sapiens, UniProt O95076 139-225, L168Q) (O95076 139-225 L168Q): as the sequence (O95076 139-225 N203S) above, with L30Q, S65N counted along it
Chain of ALX3 (Homo sapiens, UniProt O95076 139-225) (O95076 139-225): as the sequence (O95076 139-225 N203S) above, with S65N counted along it
Chain of HOXA2 (Homo sapiens, UniProt O43364 129-215, R185K) (O43364 129-215 R185K): as the sequence (O43364 129-215 R185T) above, with T57K counted along it
Chain of ALX3 (Homo sapiens, UniProt O95076 139-225, N203Q) (O95076 139-225 N203Q): as the sequence (O95076 139-225 N203S) above, with S65Q counted along it
Chain of ALX3 (Homo sapiens, UniProt O95076 139-225, L168V) (O95076 139-225 L168V): as the sequence (O95076 139-225 N203S) above, with L30V, S65N counted along it

With CGGCGTCA, the binding signal in assay [1] is 9.36 upbm affinity estimate (log intensity, higher = more binding, comparable within an allelic series); in assay [2], 9.43 upbm affinity estimate (log intensity, higher = more binding, comparable within an allelic series); in assay [3], 9.54 upbm affinity estimate (log intensity, higher = more binding, comparable within an allelic series); in assay [4], 9.37 upbm affinity estimate (log intensity, higher = more binding, comparable within an allelic series); in assay [5], 8.08 upbm affinity estimate (log intensity, higher = more binding, comparable within an allelic series); in assay [6], 9.49 upbm affinity estimate (log intensity, higher = more binding, comparable within an allelic series). The binding signal in [7] was 9.21 upbm affinity estimate (log intensity, higher = more binding, comparable within an allelic series); in assay [8], 9.24 upbm affinity estimate (log intensity, higher = more binding, comparable within an allelic series); in assay [9], 9.61 upbm affinity estimate (log intensity, higher = more binding, comparable within an allelic series); in [10] it was 9.35 upbm affinity estimate (log intensity, higher = more binding, comparable within an allelic series).
Regarding GAAGGACC, the binding signal was 9.27 upbm affinity estimate (log intensity, higher = more binding, comparable within an allelic series) in assay [1]; 9.3 upbm affinity estimate (log intensity, higher = more binding, comparable within an allelic series) in assay [2]; 7.9 upbm affinity estimate (log intensity, higher = more binding, comparable within an allelic series) in assay [11]; 9.41 upbm affinity estimate (log intensity, higher = more binding, comparable within an allelic series) in [4]; 9.34 upbm affinity estimate (log intensity, higher = more binding, comparable within an allelic series) in assay [7]; 7.9 upbm affinity estimate (log intensity, higher = more binding, comparable within an allelic series) in assay [12]. For the same sequence, the binding signal in [8] was 9.33 upbm affinity estimate (log intensity, higher = more binding, comparable within an allelic series); in assay [13], 7.8 upbm affinity estimate (log intensity, higher = more binding, comparable within an allelic series); in assay [14], 7.85 upbm affinity estimate (log intensity, higher = more binding, comparable within an allelic series); in assay [10], 9.46 upbm affinity estimate (log intensity, higher = more binding, comparable within an allelic series); in assay [15] it was 7.83 upbm affinity estimate (log intensity, higher = more binding, comparable within an allelic series).
Take CTAATAAC: the binding signal in assay [1] was 11.1 upbm affinity estimate (log intensity, higher = more binding, comparable within an allelic series); in [2], 11.3 upbm affinity estimate (log intensity, higher = more binding, comparable within an allelic series); in assay [4], 11.1 upbm affinity estimate (log intensity, higher = more binding, comparable within an allelic series); in assay [7] it was 10.4 upbm affinity estimate (log intensity, higher = more binding, comparable within an allelic series).
For GCCGGGAC, the binding signal in assay [1] is 9.33 upbm affinity estimate (log intensity, higher = more binding, comparable within an allelic series); in [2], 9.39 upbm affinity estimate (log intensity, higher = more binding, comparable within an allelic series); in assay [4] it was 9.37 upbm affinity estimate (log intensity, higher = more binding, comparable within an allelic series); in assay [7], 9.2 upbm affinity estimate (log intensity, higher = more binding, comparable within an allelic series); in [8], 9.2 upbm affinity estimate (log intensity, higher = more binding, comparable within an allelic series); in [16], 7.02 upbm affinity estimate (log intensity, higher = more binding, comparable within an allelic series). Further, the binding signal in assay [17] was 6.96 upbm affinity estimate (log intensity, higher = more binding, comparable within an allelic series); in assay [18] it was 6.46 upbm affinity estimate (log intensity, higher = more binding, comparable within an allelic series); in assay [10], 9.24 upbm affinity estimate (log intensity, higher = more binding, comparable within an allelic series).
As for AGTGATTA, the binding signal is 11.1 upbm affinity estimate (log intensity, higher = more binding, comparable within an allelic series) in [1]; 11.4 upbm affinity estimate (log intensity, higher = more binding, comparable within an allelic series) in [2]; 11.1 upbm affinity estimate (log intensity, higher = more binding, comparable within an allelic series) in assay [4]; 10.3 upbm affinity estimate (log intensity, higher = more binding, comparable within an allelic series) in [7].
For the sequence CGGGGCGC, the binding signal in [1] was 9.09 upbm affinity estimate (log intensity, higher = more binding, comparable within an allelic series); in assay [2], 9 upbm affinity estimate (log intensity, higher = more binding, comparable within an allelic series); in assay [19], 7.19 upbm affinity estimate (log intensity, higher = more binding, comparable within an allelic series); in [4], 8.96 upbm affinity estimate (log intensity, higher = more binding, comparable within an allelic series); in assay [20] it was 9.85 upbm affinity estimate (log intensity, higher = more binding, comparable within an allelic series); in [7], 8.91 upbm affinity estimate (log intensity, higher = more binding, comparable within an allelic series). Besides, the binding signal is 9.04 upbm affinity estimate (log intensity, higher = more binding, comparable within an allelic series) in assay [8]; 9.06 upbm affinity estimate (log intensity, higher = more binding, comparable within an allelic series) in assay [10]; 10.3 upbm affinity estimate (log intensity, higher = more binding, comparable within an allelic series) in assay [21]; 7.21 upbm affinity estimate (log intensity, higher = more binding, comparable within an allelic series) in assay [22].
For the sequence CCCCGGAG, the binding signal in [1] is 9.33 upbm affinity estimate (log intensity, higher = more binding, comparable within an allelic series); in [2], 9.37 upbm affinity estimate (log intensity, higher = more binding, comparable within an allelic series); in [23], 9.25 upbm affinity estimate (log intensity, higher = more binding, comparable within an allelic series); in assay [4], 9.35 upbm affinity estimate (log intensity, higher = more binding, comparable within an allelic series); in [7] it was 9.22 upbm affinity estimate (log intensity, higher = more binding, comparable within an allelic series); in assay [8], 9.27 upbm affinity estimate (log intensity, higher = more binding, comparable within an allelic series). The binding signal in assay [10] was 9.32 upbm affinity estimate (log intensity, higher = more binding, comparable within an allelic series).

The values are drawn from publication PMC11006913.
